Of roughly 7,900 targets only a part is listed; those with a hit were picked by preference. About 0.6% of all pairs of compound and target were hits.
compound: Cc1ccc(NC(=O)c2ccc(CN3CC[C@H](N(C)C)C3)c(C(F)(F)F)c2)cc1Nc1nccc(-c2cncnc2)n1 [bafetinib]; experiment: log2 fold change, soluble protein after heating vs DMSO (PISA); higher = thermal stabilisation; K562 cells, 10 uM, 30 min; active = over 0.2 and 3.5 SD of the protein, either way, in both replicates (recomputed)
Method in brief: (§1)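 Soluble protein was quantified by TMTpro 16plex LC-MS/MS after channel sums were equalised. It was obtained as the supernatant after 21,000xg for 90 min from pooled aliquots of K562 cells (2×10^6 cells/mL, 10 μM compound, 30 min) heated for 3 min across 48°C-58°C and extracted in PBS with 0.5% NP-40 at 4°C. Thermal stability values are relative to control samples and come from duplicates. They are given as log2 fold changes.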

UniProt Q96DX7, sequence (Q96DX7 whole entry, looked up): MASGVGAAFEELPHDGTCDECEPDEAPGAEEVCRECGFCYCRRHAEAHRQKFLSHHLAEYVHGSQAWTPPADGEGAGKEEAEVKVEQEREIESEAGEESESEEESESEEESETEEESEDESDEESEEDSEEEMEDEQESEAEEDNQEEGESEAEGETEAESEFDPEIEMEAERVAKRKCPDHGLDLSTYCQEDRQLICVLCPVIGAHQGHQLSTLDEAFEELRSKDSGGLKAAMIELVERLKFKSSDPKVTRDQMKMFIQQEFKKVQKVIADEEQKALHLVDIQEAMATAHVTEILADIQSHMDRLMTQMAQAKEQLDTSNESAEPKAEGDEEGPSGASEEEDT
UniProt P61960, sequence (P61960 whole entry, looked up): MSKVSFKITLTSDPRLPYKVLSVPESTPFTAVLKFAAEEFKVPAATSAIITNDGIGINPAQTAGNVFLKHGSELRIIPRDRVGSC
UniProt Q8NEZ2, sequence (Q8NEZ2 whole entry, looked up): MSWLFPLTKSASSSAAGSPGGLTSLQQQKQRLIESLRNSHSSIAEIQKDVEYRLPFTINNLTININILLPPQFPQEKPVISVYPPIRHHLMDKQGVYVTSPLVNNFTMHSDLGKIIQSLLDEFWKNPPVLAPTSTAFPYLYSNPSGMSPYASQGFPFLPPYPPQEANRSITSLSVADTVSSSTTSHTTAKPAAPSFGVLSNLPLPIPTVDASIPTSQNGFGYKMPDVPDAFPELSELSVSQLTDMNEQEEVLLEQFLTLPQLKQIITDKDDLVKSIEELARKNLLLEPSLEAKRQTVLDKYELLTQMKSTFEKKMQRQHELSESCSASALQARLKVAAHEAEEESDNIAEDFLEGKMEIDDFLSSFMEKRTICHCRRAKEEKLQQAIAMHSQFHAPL
UniProt O95857, sequence (O95857 whole entry, looked up): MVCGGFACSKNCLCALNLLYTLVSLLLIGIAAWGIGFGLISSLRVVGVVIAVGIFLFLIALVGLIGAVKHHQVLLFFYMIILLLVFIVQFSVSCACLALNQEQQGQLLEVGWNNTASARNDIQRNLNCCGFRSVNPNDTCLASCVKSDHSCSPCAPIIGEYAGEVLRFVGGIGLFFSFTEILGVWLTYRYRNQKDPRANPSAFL
UniProt Q5U3C3, sequence (Q5U3C3 whole entry, looked up): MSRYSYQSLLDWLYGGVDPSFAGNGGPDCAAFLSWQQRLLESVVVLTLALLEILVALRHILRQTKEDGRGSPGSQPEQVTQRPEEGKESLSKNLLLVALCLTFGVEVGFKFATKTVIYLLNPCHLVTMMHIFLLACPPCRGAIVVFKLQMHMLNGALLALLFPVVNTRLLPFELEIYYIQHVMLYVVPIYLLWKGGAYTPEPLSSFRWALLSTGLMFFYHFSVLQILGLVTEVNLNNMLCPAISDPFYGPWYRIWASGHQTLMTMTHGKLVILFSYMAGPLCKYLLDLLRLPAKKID
UniProt Q7Z7N9, sequence (Q7Z7N9 whole entry, looked up): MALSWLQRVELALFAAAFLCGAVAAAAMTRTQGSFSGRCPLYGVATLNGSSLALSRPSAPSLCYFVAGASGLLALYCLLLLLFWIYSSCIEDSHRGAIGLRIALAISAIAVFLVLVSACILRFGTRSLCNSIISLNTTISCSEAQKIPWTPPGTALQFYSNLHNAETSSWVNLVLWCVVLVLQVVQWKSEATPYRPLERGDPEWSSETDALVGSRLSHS
UniProt Q9NX01, sequence (Q9NX01 whole entry, looked up): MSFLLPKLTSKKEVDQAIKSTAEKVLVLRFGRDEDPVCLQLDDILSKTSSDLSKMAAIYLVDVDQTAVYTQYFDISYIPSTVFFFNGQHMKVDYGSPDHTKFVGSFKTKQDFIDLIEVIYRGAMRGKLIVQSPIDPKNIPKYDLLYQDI
UniProt Q96LJ8, sequence (Q96LJ8 whole entry, looked up): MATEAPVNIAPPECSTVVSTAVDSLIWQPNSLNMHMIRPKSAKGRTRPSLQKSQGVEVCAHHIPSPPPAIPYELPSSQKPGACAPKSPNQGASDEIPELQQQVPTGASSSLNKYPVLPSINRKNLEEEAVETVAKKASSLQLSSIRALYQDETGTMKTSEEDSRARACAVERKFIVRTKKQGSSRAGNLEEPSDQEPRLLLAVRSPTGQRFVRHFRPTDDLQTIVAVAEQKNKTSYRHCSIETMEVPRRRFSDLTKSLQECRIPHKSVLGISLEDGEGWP
UniProt Q9Y5Z9, sequence (Q9Y5Z9 whole entry, looked up): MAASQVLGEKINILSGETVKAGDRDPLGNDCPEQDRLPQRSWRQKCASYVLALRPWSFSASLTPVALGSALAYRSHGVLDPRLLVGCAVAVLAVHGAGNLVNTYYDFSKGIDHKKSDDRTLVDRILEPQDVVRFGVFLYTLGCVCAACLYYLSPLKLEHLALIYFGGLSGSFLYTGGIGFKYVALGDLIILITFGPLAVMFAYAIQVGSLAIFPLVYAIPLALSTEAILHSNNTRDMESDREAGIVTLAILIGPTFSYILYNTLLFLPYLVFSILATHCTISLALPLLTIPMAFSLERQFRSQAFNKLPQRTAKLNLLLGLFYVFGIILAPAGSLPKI
UniProt Q96HV5, sequence (Q96HV5 whole entry, looked up): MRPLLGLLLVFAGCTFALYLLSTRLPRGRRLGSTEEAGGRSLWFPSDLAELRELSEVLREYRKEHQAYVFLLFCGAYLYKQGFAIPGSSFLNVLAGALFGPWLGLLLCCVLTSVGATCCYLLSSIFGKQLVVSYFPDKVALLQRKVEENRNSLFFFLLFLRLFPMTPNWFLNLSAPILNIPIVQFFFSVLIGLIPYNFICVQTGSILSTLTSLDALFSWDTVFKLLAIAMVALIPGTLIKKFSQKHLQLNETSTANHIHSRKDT
UniProt Q9UK41, sequence (Q9UK41 whole entry, looked up): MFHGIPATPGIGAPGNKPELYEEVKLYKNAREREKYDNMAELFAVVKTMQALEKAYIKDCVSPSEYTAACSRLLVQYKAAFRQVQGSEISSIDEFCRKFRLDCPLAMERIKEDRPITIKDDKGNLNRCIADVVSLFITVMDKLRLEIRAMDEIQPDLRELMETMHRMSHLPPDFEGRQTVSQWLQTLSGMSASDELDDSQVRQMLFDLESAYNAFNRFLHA
UniProt Q16763, sequence (Q16763 whole entry, looked up): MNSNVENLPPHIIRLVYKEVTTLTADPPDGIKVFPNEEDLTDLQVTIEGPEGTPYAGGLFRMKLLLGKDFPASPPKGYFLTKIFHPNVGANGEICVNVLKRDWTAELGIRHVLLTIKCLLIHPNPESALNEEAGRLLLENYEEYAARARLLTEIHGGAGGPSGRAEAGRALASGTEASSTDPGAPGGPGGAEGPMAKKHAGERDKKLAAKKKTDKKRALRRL
UniProt Q9NVA4, sequence (Q9NVA4 whole entry, looked up): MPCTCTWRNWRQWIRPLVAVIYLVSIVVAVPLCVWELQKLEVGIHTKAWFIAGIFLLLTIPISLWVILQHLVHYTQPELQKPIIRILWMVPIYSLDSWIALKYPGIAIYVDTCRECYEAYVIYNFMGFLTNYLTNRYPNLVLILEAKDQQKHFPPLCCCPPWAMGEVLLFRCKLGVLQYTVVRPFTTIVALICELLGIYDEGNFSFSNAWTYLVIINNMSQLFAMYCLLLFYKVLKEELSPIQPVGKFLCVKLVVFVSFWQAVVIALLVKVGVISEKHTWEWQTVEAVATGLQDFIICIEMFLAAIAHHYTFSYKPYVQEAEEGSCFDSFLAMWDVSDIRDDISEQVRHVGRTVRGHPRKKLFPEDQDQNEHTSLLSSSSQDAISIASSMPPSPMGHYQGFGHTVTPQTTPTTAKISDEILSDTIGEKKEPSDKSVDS
UniProt Q9C037, sequence (Q9C037 whole entry, looked up): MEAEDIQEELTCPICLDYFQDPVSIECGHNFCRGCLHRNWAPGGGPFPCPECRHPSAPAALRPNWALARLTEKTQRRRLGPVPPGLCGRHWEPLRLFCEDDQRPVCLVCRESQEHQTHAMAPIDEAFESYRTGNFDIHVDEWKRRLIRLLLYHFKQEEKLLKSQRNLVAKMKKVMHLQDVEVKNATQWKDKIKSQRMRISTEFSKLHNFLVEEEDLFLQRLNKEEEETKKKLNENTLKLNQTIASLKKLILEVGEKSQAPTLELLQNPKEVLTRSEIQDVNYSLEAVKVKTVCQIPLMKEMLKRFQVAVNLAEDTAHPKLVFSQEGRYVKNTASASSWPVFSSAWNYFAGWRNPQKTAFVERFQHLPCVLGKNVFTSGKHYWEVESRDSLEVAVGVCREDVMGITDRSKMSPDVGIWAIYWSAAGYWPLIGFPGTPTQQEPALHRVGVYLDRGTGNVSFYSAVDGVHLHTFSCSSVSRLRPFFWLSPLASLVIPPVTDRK
UniProt Q9NUM4, sequence (Q9NUM4 whole entry, looked up): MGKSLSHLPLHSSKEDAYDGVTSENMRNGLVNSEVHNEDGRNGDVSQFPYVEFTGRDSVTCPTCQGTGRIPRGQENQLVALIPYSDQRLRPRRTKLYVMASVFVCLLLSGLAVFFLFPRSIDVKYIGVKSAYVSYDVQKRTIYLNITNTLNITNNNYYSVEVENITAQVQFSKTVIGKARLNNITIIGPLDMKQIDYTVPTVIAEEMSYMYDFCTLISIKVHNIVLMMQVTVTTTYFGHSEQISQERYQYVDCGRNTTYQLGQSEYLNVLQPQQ
UniProt P98170, sequence (P98170 whole entry, looked up): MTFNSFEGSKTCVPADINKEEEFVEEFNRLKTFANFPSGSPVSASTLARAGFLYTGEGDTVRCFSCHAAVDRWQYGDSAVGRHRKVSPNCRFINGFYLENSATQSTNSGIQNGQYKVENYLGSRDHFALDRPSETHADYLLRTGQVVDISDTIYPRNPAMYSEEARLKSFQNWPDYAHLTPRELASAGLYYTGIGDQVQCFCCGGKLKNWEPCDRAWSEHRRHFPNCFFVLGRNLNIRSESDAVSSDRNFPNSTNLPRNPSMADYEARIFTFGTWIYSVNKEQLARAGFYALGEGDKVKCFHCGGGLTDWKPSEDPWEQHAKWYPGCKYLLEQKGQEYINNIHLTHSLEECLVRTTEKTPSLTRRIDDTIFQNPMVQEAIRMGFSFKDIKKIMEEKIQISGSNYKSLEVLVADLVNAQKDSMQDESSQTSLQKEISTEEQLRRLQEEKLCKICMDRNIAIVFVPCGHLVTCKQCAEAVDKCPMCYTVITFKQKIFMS

log2 fold change, inactive:
TRIM44 (UniProt Q96DX7) -0.033
TRIM23 (UniProt P36406) -0.006
VPS28 (UniProt Q9UK41) -0.017
UBE2D1 (UniProt P51668) -0.065
TMEM268 isoform 3 (UniProt Q5VZI3) 0.318
WASHC2A (UniProt Q641Q2) -0.078
TMEM179B (UniProt Q7Z7N9) -0.074
UBE4B isoform 4 (UniProt O95155) -0.003
TRAPPC6B (UniProt Q86SZ2) -0.005
TMEM9B (UniProt Q9NQ34) -0.039
TSPAN13 (UniProt O95857) -0.101
TMEM8A (UniProt Q9HCN3) -0.054
WEE1 (UniProt P30291) -0.152
UNC119B (UniProt A6NIH7) 0.424
TRIM4 (UniProt Q9C037) 0.039
UBIAD1 (UniProt Q9Y5Z9) -0.004
USP48 isoform 8 (UniProt Q86UV5) 0.005
TMEM164 (UniProt Q5U3C3) -0.097
UFM1 isoform 2 (UniProt P61960) -0.061
TUT4 (UniProt Q5TAX3) -0.281
UBAP2L (UniProt F8W726) 0.02
TMEM41A (UniProt Q96HV5) -0.037
TMEM184C (UniProt Q9NVA4) -0.132
XIAP (UniProt P98170) -0.111
TMEM106B (UniProt Q9NUM4) -0.094
TXNL4B (UniProt Q9NX01) -0.1
UBE2S (UniProt Q16763) -0.025
VKORC1 (UniProt Q9BQB6) -0.062
TMEM161A (UniProt Q9NX61) -0.156
VWA3B isoform 6 (UniProt Q502W6) 0.074
VPS37A (UniProt Q8NEZ2) -0.065
TTI1 (UniProt O43156) -0.006
UBE2Q1 (UniProt Q7Z7E8) -0.029
TRABD (UniProt Q9H4I3) 0.202
UBXN10 (UniProt Q96LJ8) 0.002
TMEM219 (UniProt Q86XT9) -0.211

compound: Cc1cccc(CC(=O)N2CCc3c2ccc(-c2cn(C)c4ncnc(N)c24)c3F)n1; experiment: as above
Method in brief: as §1

log2 fold change, active:
UBE2D1 (UniProt P51668) -0.345
TMEM41A (UniProt Q96HV5) 0.276

log2 fold change, inactive:
TRIM44 (UniProt Q96DX7) -0.01
TRIM23 (UniProt P36406) -0.121
VPS28 (UniProt Q9UK41) -0.021
TMEM268 isoform 3 (UniProt Q5VZI3) -0.096
WASHC2A (UniProt Q641Q2) -0.025
TMEM179B (UniProt Q7Z7N9) -0.065
UBE4B isoform 4 (UniProt O95155) 0.053
TRAPPC6B (UniProt Q86SZ2) -0.024
TMEM9B (UniProt Q9NQ34) 0.036
TSPAN13 (UniProt O95857) 0.014
TMEM8A (UniProt Q9HCN3) 0.096
WEE1 (UniProt P30291) -0.062
UNC119B (UniProt A6NIH7) -0.006
TRIM4 (UniProt Q9C037) -0.015
UBIAD1 (UniProt Q9Y5Z9) -0.022
USP48 isoform 8 (UniProt Q86UV5) -0.089
TMEM164 (UniProt Q5U3C3) -0.155
UFM1 isoform 2 (UniProt P61960) 0.089
TUT4 (UniProt Q5TAX3) 0.074
UBAP2L (UniProt F8W726) -0.049
TMEM184C (UniProt Q9NVA4) -0.111
XIAP (UniProt P98170) -0.046
TMEM106B (UniProt Q9NUM4) 0.035
TXNL4B (UniProt Q9NX01) 0.005
UBE2S (UniProt Q16763) -0.08
VKORC1 (UniProt Q9BQB6) 0.045
TMEM161A (UniProt Q9NX61) 0.043
VWA3B isoform 6 (UniProt Q502W6) 0.024
VPS37A (UniProt Q8NEZ2) -0.06
TTI1 (UniProt O43156) 0.165
UBE2Q1 (UniProt Q7Z7E8) 0.015
TRABD (UniProt Q9H4I3) -0.038
UBXN10 (UniProt Q96LJ8) -0.266
TMEM219 (UniProt Q86XT9) 0.027

— the supplement of paper PMC10849652
